Source: ChEMBL document CHEMBL3988442, “University of Dundee, Small-Polar-MMV Screening Library” (2021)
For some of these results: Measured potencies and affinities stand elsewhere.

How the values were obtained:
Design in all cases: scale not given: direction of the effect not stated beside the values
[1] = biological target: Protein translocase subunit SecA (Escherichia coli (strain K12)) (UniProt P10408); assay: Assay to Identify E. coli SecA ATPase Inhibitors; type: functional; conditions: 30 µM
[2] = biological target: T1, Ubiquitin-activating enzyme e1, putative (Leishmania donovani (strain BPK282A1)) (UniProt E9BSI1); assay: Leishmania donovani Ubiquitin Activating Enzyme (LdE1); type: functional; conditions: 30 µM
T1 sequence (whole entry): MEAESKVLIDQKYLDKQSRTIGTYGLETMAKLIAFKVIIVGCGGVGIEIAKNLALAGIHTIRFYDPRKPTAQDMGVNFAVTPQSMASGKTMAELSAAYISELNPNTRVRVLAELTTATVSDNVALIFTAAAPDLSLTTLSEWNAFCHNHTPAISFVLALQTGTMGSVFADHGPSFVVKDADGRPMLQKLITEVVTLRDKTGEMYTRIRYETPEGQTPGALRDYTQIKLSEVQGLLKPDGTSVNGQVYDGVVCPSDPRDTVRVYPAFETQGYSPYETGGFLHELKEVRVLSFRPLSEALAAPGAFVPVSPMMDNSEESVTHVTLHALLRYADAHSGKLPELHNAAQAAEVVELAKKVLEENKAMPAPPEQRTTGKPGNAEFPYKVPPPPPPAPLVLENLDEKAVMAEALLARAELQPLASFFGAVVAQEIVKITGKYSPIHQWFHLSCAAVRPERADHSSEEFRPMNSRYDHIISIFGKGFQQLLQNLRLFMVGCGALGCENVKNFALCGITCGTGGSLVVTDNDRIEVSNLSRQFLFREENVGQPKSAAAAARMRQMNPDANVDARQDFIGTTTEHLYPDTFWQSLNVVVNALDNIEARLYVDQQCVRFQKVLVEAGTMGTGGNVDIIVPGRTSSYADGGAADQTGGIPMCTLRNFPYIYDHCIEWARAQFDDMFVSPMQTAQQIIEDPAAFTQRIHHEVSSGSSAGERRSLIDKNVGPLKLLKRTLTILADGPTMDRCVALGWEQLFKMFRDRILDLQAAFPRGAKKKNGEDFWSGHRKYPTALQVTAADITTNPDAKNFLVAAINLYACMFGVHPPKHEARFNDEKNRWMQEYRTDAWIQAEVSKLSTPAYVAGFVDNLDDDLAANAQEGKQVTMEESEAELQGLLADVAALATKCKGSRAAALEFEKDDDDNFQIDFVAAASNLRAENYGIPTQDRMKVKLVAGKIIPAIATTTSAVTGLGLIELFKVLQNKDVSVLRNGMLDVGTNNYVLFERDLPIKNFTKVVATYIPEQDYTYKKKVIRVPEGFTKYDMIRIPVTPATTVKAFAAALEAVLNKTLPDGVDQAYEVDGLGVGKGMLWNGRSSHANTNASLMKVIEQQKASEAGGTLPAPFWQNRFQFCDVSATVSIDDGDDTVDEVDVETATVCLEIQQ

[3] = biological target: AMP-activated protein kinase, AMPK (Homo sapiens) (UniProt P54646+O43741+P54619+Q9UGJ0+Q9Y478+Q13131+Q9UGI9); assay: AMP-dependent Kinase enzyme assay. An in vitro enzyme assay that detects ADP turnover that is directly proportional to AMPK activity. This uses naive AMPK that is activated during the assay with MK-8722; type: functional; conditions: 30 µM
[4] = biological target: Sialic acid-binding Ig-like lectin 9 (Homo sapiens) (UniProt Q9Y336); assay: Hs-Siglec9 ALPHAscreen SOP 20170721; conditions: 10 µM
Trypanosoma cruzi = assay: Trypanosoma cruzi phosphomannomutase and mannose-1-phosphate guanylyltransferase assay; type: functional; conditions: 10 µM
[5] = biological target: T2, Arginase-2, mitochondrial (Homo sapiens) (UniProt P78540); assay: in vitro enzyme assay to detect the production of urea directly proportional to the activity of Arginase II; type: functional; conditions: 33.3 µM; note: in the data most compounds retested in dose-response had high values
T2 sequence (whole entry): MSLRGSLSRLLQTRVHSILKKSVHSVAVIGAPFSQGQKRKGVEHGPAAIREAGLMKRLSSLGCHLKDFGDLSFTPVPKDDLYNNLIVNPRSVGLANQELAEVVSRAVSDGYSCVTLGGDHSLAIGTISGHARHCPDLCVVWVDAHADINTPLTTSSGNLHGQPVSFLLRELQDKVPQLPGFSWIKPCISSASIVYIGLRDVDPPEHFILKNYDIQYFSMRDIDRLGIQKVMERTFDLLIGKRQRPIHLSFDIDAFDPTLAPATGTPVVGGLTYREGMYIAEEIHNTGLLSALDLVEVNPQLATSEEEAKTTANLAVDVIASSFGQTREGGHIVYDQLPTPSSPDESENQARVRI

[6] = biological target: T3, Proteasome subunit beta (Trypanosoma cruzi) (UniProt O96673); assay: Trypanosoma cruzi proteasome chymotrypsin-like activity (TcProtChymo) assay.; note: in the data most compounds retested in dose-response had high values; type: functional; conditions: 9.37 µM
T3 sequence (whole entry): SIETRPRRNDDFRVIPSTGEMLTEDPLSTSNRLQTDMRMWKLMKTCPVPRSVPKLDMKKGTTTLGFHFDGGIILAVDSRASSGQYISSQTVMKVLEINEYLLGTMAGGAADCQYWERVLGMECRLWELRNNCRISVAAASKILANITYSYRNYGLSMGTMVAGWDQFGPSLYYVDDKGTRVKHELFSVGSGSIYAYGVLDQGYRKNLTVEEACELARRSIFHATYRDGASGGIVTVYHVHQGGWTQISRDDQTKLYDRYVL

Homo sapiens = species on record: Homo sapiens; assay: To identify inhibition of the IFN signalling (Jak-Stat) pathway via expression of an eGFP reporter gene under the control of an IFN-stimulated response element (ISRE) containing MxA promoter.; type: functional; conditions: 30 µM
[7] = biological target: T4, Tyrosyl-tRNA synthetase, putative (Trypanosoma cruzi (strain CL Brener)) (UniProt Q4DSP6); assay: Trypanosoma cruzi tyrosyl tRNA synthetase (TcYRS) _High Tyrosine SOP; type: functional; conditions: 30 µM; note: in the data most compounds retested in dose-response had high values
T4 sequence (whole entry): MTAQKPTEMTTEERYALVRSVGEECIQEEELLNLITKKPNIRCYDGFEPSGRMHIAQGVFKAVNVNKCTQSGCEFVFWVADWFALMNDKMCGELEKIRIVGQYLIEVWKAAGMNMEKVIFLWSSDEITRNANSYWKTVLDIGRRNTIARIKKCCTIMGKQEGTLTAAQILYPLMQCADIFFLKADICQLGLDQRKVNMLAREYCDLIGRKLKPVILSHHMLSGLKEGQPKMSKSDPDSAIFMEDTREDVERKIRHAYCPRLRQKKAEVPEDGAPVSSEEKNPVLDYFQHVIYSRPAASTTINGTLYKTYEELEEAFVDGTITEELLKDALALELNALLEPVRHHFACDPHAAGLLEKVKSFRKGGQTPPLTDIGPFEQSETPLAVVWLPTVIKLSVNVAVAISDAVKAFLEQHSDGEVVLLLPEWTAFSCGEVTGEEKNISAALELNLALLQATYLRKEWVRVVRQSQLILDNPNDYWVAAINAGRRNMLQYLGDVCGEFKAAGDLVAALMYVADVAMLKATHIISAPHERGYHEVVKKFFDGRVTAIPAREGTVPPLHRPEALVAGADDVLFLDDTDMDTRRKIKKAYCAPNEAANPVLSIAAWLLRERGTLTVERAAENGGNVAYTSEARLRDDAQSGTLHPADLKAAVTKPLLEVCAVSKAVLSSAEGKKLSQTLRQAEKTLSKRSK

[8] = biological target: T4, Tyrosyl-tRNA synthetase, putative (Trypanosoma cruzi (strain CL Brener)); assay: Trypanosoma cruzi tyrosyl tRNA synthetase (TcYRS) SOP; type: functional; conditions: 30 µM
[9] = biological target: Chromo domain-containing protein 1 (Saccharomyces cerevisiae (strain ATCC 204508 / S288c) (Baker's yeast)) (UniProt P32657); assay: ScCHD-1 Enzyme Inhibition Assay; type: functional; conditions: 30 µM; note: in the data most compounds retested in dose-response had high values
Chromo domain-containing protein 1 (Saccharomyces cerevisiae (strain ATCC 204508 / S288c) (Baker's yeast)), sequence (P32657 whole entry, the tested form may be a part): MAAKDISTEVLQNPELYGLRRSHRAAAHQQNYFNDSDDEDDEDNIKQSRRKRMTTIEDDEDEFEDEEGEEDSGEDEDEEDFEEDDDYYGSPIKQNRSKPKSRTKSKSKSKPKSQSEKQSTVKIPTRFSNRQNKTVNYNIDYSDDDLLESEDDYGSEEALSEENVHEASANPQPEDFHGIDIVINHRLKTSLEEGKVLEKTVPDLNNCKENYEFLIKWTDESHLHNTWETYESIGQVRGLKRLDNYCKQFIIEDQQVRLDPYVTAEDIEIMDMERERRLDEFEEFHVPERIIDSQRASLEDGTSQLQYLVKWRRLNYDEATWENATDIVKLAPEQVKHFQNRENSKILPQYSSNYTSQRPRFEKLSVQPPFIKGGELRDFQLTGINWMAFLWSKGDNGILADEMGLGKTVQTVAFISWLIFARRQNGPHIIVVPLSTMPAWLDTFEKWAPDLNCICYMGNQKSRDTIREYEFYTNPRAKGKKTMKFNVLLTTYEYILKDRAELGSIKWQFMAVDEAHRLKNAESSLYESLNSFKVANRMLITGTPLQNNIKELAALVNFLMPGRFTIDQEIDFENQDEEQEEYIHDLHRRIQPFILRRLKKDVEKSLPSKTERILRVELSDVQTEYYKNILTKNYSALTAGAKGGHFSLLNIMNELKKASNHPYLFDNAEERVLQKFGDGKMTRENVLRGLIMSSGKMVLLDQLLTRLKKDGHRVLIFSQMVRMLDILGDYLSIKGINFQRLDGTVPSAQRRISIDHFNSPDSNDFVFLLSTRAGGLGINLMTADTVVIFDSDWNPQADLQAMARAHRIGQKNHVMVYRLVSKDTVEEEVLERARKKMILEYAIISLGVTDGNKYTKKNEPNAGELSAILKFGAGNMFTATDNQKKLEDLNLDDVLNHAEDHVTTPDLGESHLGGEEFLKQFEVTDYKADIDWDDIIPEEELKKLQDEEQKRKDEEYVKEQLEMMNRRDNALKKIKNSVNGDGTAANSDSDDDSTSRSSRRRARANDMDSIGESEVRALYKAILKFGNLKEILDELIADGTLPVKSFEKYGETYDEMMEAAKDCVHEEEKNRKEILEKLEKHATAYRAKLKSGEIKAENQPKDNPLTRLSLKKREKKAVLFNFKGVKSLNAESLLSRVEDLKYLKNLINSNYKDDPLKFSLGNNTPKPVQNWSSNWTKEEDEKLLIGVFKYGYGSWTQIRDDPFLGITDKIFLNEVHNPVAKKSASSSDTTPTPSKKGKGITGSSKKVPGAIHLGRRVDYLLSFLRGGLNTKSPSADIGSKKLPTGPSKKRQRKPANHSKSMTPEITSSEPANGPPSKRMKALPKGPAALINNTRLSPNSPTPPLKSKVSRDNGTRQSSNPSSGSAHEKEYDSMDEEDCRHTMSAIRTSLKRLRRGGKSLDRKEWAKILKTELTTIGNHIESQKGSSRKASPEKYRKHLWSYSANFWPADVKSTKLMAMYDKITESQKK

Sialic acid-binding Ig-like lectin 9 (Homo sapiens), sequence (Q9Y336 whole entry): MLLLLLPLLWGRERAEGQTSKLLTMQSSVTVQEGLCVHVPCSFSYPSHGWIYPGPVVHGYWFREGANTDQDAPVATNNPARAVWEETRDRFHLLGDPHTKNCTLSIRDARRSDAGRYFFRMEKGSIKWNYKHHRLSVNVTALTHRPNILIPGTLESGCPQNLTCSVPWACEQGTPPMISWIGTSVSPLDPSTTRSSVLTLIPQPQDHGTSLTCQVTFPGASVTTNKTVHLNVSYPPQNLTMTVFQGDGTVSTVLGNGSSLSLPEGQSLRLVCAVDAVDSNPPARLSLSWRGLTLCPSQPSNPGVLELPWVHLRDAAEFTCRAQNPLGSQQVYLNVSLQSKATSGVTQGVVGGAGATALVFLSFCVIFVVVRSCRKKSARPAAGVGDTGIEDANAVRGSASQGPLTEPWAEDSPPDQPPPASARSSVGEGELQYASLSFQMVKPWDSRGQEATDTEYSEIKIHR
Protein translocase subunit SecA (Escherichia coli (strain K12)), sequence (P10408 whole entry): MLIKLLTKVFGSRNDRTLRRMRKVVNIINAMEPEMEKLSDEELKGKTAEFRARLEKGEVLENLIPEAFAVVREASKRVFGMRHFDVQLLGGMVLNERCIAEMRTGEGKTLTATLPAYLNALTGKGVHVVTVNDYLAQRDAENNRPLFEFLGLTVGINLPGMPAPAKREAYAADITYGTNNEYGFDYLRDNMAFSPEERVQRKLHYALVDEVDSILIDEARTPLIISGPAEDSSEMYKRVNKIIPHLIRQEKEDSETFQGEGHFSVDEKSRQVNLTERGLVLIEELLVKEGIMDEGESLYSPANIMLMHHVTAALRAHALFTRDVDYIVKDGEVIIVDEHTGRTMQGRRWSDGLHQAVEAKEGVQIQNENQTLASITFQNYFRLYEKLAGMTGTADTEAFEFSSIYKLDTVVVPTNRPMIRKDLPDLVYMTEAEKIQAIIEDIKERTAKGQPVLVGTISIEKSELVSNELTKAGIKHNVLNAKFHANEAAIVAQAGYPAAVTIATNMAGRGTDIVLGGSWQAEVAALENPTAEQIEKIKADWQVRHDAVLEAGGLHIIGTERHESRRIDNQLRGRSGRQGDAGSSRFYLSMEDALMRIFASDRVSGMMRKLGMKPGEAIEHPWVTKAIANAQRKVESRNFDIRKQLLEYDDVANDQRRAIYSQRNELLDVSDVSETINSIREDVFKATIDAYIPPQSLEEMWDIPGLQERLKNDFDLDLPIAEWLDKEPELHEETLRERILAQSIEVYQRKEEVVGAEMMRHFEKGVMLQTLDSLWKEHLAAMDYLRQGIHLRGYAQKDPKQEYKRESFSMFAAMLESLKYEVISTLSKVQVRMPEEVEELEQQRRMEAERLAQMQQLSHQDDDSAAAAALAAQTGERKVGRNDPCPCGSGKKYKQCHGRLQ

SMILES | Percent Effect [1] | Percent Effect [2] | Percent Effect [3] | Percent Effect [4] | Percent Effect (Trypanosoma cruzi) | Percent Effect [5] | Percent Effect [6] | Percent Effect (Homo sapiens) | Percent Effect [7] | Percent Effect [8] | Percent Effect [9]
CCc1ncncc1C(=O)NCCN1CCC(C)CC1 | -1.34% | -4.17% | -7.77% | 0.13% | 5.54% | -2.21% | 4.21% | -30.7% | 1.05% | 0% | -2.04%
CN(C(=O)Cc1ccc2c(c1)OCCO2)C1CCCC1 | 3.58% | 10.5% | 1.6% | -8.7% | -3.8% | -7.1% | 3.55% | 14.1% | 3.19% | 10.4% | -0.571%
CCc1ncc(C(=O)N2CCCCC2Cn2cccn2)s1 (configuration not stated) | -0.823% | 0% | 2.6% | -4.33% | -3.44% | 1.66% | -4.13% | 7.71% | 2.97% | -23.2% | 10.1%
Cc1ccc(NS(=O)(=O)c2cc3c(c(C(=O)O)c2)OCCO3)c(F)c1 | -10.1% | 13.2% | -8.4% | 15.9% | 10.6% | 1.08% | 11.2% | -1.31% | 2.46% | 13.6% | -9.81%
CCc1cc(NCCNc2cccnc2)n2nccc2n1 | -3.38% | 2.7% | 3.96% | 4.15% | -3.09% | 1.91% | 10% | 13.2% | 4.76% | 7.32% | -3.82%
CC(C)CNC(=O)[C@H]1CCS(=O)(=O)[C@@H]2CN(Cc3cccc(Cl)c3)C[C@H]12 | -8.49% | 0% | 6.38% | 3.48% | -2.15% | 0% | 12.3% | 12.5% | 3.96% | 1.22% | 3.36%
COc1cc(CNC(=O)CNc2cc(Cl)ccc2OC)ccn1 | -4.04% | 0% | -0.0708% | 2.86% | -2.55% | 0.802% | 3.6% | 9.38% | -4.43% | 3.7% | 0.373%
N#CCSCCCN1CCN(C(=O)c2ccc(Cl)cc2)CC1 | -6.76% | -8.22% | 6.65% | -5.18% | -3.37% | -25.9% | -2.83% | 4.5% | -2.08% | -3.7% | 7.74%
CCCNC(=O)C1CCN(Cc2csc(C(C)(C)C)n2)CC1 | -0.61% | 10.1% | -4.65% | -1.57% | -4.44% | 6.08% | 6.63% | 12.5% | -0.493% | 8.86% | -6.15%
CC(=O)N(Cc1noc(C)n1)C1CCN(Cc2ccon2)C1 (configuration not stated) | -2.71% | 21.5% | -1.98% | -4.08% | 1.13% | -3.66% | 22.3% | 10.2% | 3.12% | 15.2% | 52.1%
CC1CCCCN1c1nc2c(c(=O)[nH]1)CCN(Cc1cccnc1)C2 (configuration not stated) | -3.13% | 12.2% | 6.19% | 3.8% | 0.79% | 2.09% | 9.36% | 2.99% | 3.23% | 14.3% | -18.2%
c1csc(-c2nc(CNC3CCc4ncnn4C3)co2)c1 (configuration not stated) | -3.96% | 7.79% | -1.01% | 1.84% | -5.24% | 2.13% | 4.22% | 20.4% | 2.91% | 9.76% | -4.74%
Cc1cnn(CC2CCCN2C(=O)c2cccc(-n3cnnn3)c2)c1 (configuration not stated) | -0.0058% | 2.53% | 6.56% | 4.88% | -1.79% | 6.08% | -0.573% | 13.2% | 2.46% | 1.27% | -1.78%
CCc1cnc(N2C[C@H]3C[C@H](C(=O)N(C)C)[C@@H](C2)O3)nc1 | -0.24% | 13.3% | 0.237% | 8.45% | 0.579% | -53.6% | 2.91% | -12.6% | 5.21% | 10% | -6.38%
CN(Cc1ccncc1)C(=O)Nc1cnn(CC2CCCO2)c1 (configuration not stated) | 0.7% | 5.41% | -6.68% | -2.66% | -3.67% | 0.952% | 20% | 17.6% | -1.59% | 2.44% | -5.74%
Cc1cccc(-n2ncc(C(=O)N3CCn4c(C)nnc4C3)c2C)c1 | -5.28% | 13.2% | 0.162% | -0.191% | -4.58% | 1.8% | 5.16% | 12.8% | -0.493% | 3.7% | -0.99%
O=C(c1ccccn1)N1C[C@@H]2CC[C@H](C1)N(C(=O)CCc1ccsc1)C2 | -0.66% | 7.79% | 1.47% | 8.15% | -4.82% | -5.52% | 13.3% | 5.27% | 7.53% | 13.6% | -2.49%
